Results published in PubChem BioAssay (NCATS).
“And” between values parts separate entries of the source, which are not always exact repeats. Equal entries are not always repeated. Inconclusive results are not listed. The source made the active and inactive calls. The call rests on the fitted dose curve; in most records, active means well fitted curve in the direction sought with a large enough effect; inconclusive means small, poorly fitted or top-dose-only effect, or another doubt; inactive means no such curve, though single readings can be large; an effect the other way counts as inactive or inconclusive.

Assays:
[1] = test system: NIH3T3; experiment: Cytotoxic Profiling of Annotated Libraries Using Quantitative High-Throughput Screening (AID 1296008); settings: Five cell lines viability, CellTiter-Glo ATP luminescence, 48-72 h; max response: hits give low values; further: nearly all actives have a fitted effect of over 60% in size
Outline: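 Cytotoxicity was measured as CellTiter-Glo ATP luminescence, read after 10 min at room temperature. Compound treatment of the cells lasted 48 or 72 hr at 37 degrees Celsius in a qHTS format.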

[2] = test system: HACAT; experiment: qHTS assay to identify novel small-molecules to repurpose for Merkel cell carcinoma treatment (AID 1296009); settings: MCC and control cell lines, CellTiter-Glo viability, 72 h; at 44.8 µM (top of the series) unless noted; further: nearly all actives have a fitted effect of over 60% in size; further: potency means the concentration at half of the fitted maximal effect
Outline: (§1)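 After compound transfer in DMSO, plates were kept 72 hr at 37 degree celsius. Luminescent ATP signal from CellTiter-Glo served as viability measure, normalized against DMSO and no-cell controls.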

[3] = test system: MCC-13; experiment: as above; settings: MCC and control cell lines, CellTiter-Glo viability, 72 h; series mostly up to 46 µM
Outline: as §1

[4] = test system: WaGa; experiment: as above; settings: MCC and control cell lines, CellTiter-Glo viability, 72 h; series mostly up to 46 µM
Outline: as §1

[5] = test system: C33A; experiment: Primary qHTS to identify gynecologic anti-cancer compounds using libraries of approved drugs and bioactive compounds (AID 1345084); settings: Gynecologic cancer cell panel viability, ATPlite luminescence, 48 h; series mostly up to 57.5 µM; further: nearly all actives have a fitted effect of over 55% in size
Outline: (§2)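 Luminescence from the ATPlite ATP-monitoring reagent indicates viable cell number; lower signal means cytotoxicity. Cells received compound 16 h after seeding and were exposed for 48 h across five concentrations.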

[6] = test system: CAOV3; experiment: as above; settings: Gynecologic cancer cell panel viability, ATPlite luminescence, 48 h; series mostly up to 57.5 µM
Outline: as §2

[7] = test system: CASKI; experiment: as above; settings: Gynecologic cancer cell panel viability, ATPlite luminescence, 48 h; series mostly up to 57.5 µM
Outline: as §2

[8] = test system: Es-2; experiment: as above; settings: Gynecologic cancer cell panel viability, ATPlite luminescence, 48 h; series mostly up to 57.5 µM
Outline: as §2

[9] = test system: HeLa; experiment: as above; settings: Gynecologic cancer cell panel viability, ATPlite luminescence, 48 h; series mostly up to 57.5 µM
Outline: as §2

[10] = test system: Hek293T; experiment: as above; settings: Gynecologic cancer cell panel viability, ATPlite luminescence, 48 h, control line for the selectivity index; series mostly up to 57.5 µM
Outline: as §2

[11] = test system: JEG-3; experiment: as above; settings: Gynecologic cancer cell panel viability, ATPlite luminescence, 48 h; series mostly up to 57.5 µM
Outline: as §2

[12] = test system: OV90; experiment: as above; settings: Gynecologic cancer cell panel viability, ATPlite luminescence, 48 h; series mostly up to 57.5 µM
Outline: as §2

[13] = test system: PA-1; experiment: as above; settings: Gynecologic cancer cell panel viability, ATPlite luminescence, 48 h; series mostly up to 57.5 µM
Outline: as §2

[14] = test system: SKOV3; experiment: as above; settings: Gynecologic cancer cell panel viability, ATPlite luminescence, 48 h; series mostly up to 57.5 µM
Outline: as §2

[15] = test system: HEK293T; experiment: qHTS assay to identify novel small-molecules to repurpose for Merkel cell carcinoma treatment (AID 1296009); settings: MCC and control cell lines, CellTiter-Glo viability, 72 h; at 44.8 µM (top of the series) unless noted; further: nearly all actives have a fitted effect of over 60% in size; further: potency means the concentration at half of the fitted maximal effect
Outline: as §1

[16] = test system: MCC-26; experiment: as above; settings: MCC and control cell lines, CellTiter-Glo viability, 72 h; series mostly up to 46 µM
Outline: as §1

[17] = test system: MKL-1; experiment: as above; settings: MCC and control cell lines, CellTiter-Glo viability, 72 h; series mostly up to 46 µM
Outline: as §1

[18] = test system: MKL-2; experiment: as above; settings: MCC and control cell lines, CellTiter-Glo viability, 72 h; series mostly up to 46 µM
Outline: as §1

[19] = test system: UISO; experiment: as above; settings: MCC and control cell lines, CellTiter-Glo viability, 72 h; series mostly up to 46 µM
Outline: as §1

[20] = test system: NIH3T3; experiment: as above; settings: MCC and control cell lines, CellTiter-Glo viability, 72 h; at 44.8 µM (top of the series) unless noted
Outline: as §1
On the % scale 0 is the no-effect control and ±100 the full control effect.

O=C(CS)Nc1ccccc1
inactive: max response [1] 0.87% | outcome [2] | Potency [3] | Potency [4] | Potency [5] | Potency [6] | Potency [7] | Potency [8] | Potency [9] | Potency [10] | Potency [11] | Potency [12] | Potency [13] | Potency [14]

C=CCCCCCCCCC(=O)O
inactive: max response [1] 0.287% | outcome [15] | Potency [3] | Potency [16] | Potency [17] | Potency [18] | Potency [19] | Potency [4] | Potency [5] | Potency [6] | Potency [7] | Potency [8] | Potency [9] | Potency [10] | Potency [11] | Potency [12] | Potency [13] | Potency [14]

c1ccc2sc(SN3CCOCC3)nc2c1
inactive: max response [1] 0.685% | outcome [2] | outcome [15] | Potency [3] | Potency [17] | Potency [18] | Potency [19] | Potency [4] | Potency [5] | Potency [6] | Potency [7] | Potency [8] | Potency [9] | Potency [10] | Potency [11] | Potency [12] | Potency [13]

COc1cc2c3cc1Oc1cc(ccc1O)C[C@@H]1c4c(cc(OC)c(O)c4Oc4ccc(cc4)C[C@@H]3N(C)CC2)CC[N+]1(C)C
inactive: max response [1] 4.48% | outcome [15] | Potency [3] | Potency [16] | Potency [17] | Potency [18] | Potency [19] | Potency [4] | Potency [5] | Potency [6] | Potency [7] | Potency [8] | Potency [9] | Potency [10] | Potency [11] | Potency [12] | Potency [13] | Potency [14]

CN1CCN(c2cc3c(nn2)Oc2ccccc2N3C)CC1
inactive: max response [1] -0.755% | outcome [2] inactive [at 17.4 µM] | outcome [15] inactive [at 17.4 µM] | Potency [3] | Potency [16] | Potency [17] | Potency [18] | Potency [19] | Potency [4] | Potency [5] | Potency [6] | Potency [7] | Potency [8] | Potency [9] | Potency [11] | Potency [12] | Potency [13] | Potency [14]

COc1cc(NC(C)CCCN)c2ncccc2c1 (centres undefined)
inactive: outcome [1] | outcome [2] | outcome [20] | Potency [5] | Potency [6] | Potency [7] | Potency [8] | Potency [9] | Potency [10] | Potency [12] | Potency [13] | Potency [14]
active: Potency [3] 16.8 µM | Potency [17] 2.99 µM | Potency [18] 4.22 µM | Potency [19] 3.35 µM | Potency [4] 3.76 µM

c1ccc(CCNc2nc(-c3ccccc3)cs2)cc1
inactive: max response [1] -13.6% | outcome [2] | Potency [3] | Potency [17] | Potency [4] | Potency [5] | Potency [6] | Potency [7] | Potency [8] | Potency [9] | Potency [10] | Potency [11] | Potency [13] | Potency [14]

CC(=O)SCC(CC(=O)c1ccc(C)cc1)C(=O)O (centres undefined)
inactive: max response [1] -1.54% | outcome [15] | Potency [3] | Potency [16] | Potency [17] | Potency [18] | Potency [19] | Potency [4] | Potency [5] | Potency [6] | Potency [8] | Potency [9] | Potency [10] | Potency [11] | Potency [12]

CC1(C)S[C@@H]2[C@H](NC(=O)[C@H](NC(=O)N3CCN(S(C)(=O)=O)C3=O)c3ccccc3)C(=O)N2[C@H]1C(=O)O
inactive: outcome [1] | outcome [2] | outcome [20] | Potency [5] | Potency [6] | Potency [7] | Potency [8] | Potency [9] | Potency [10] | Potency [11] | Potency [12] | Potency [13]

CCCCCCCC/C=C/C(=O)O
inactive: max response [1] 2.83% | outcome [2] | Potency [3] | Potency [17] | Potency [18] | Potency [19] | Potency [4] | Potency [5] | Potency [6] | Potency [7] | Potency [8] | Potency [9] | Potency [10] | Potency [11] | Potency [12] | Potency [13] | Potency [14]

CN1[C@@H]2CC[C@H]1CC(OC(c1ccccc1)c1ccccc1)C2 (some centres undefined)
inactive: max response [1] -0.104% | outcome [2] | Potency [5] | Potency [6] | Potency [7] | Potency [8] | Potency [9] | Potency [10] | Potency [11] | Potency [13] | Potency [14]

Cc1ccc2c(n1)Oc1ccc(C(C)C(=O)OCC(=O)N(C)C)cc1C2 (centres undefined)
inactive: max response [1] -8.07% and -9.75% | outcome [15] | Potency [3] | Potency [17] | Potency [18] | Potency [19] | Potency [4] | Potency [5] | Potency [6] | Potency [7] | Potency [8] | Potency [9] | Potency [10] | Potency [11] | Potency [12] | Potency [13] | Potency [14]

COC(=O)[C@H]1[C@H]2C[C@@H]3c4[nH]c5cc(OC)ccc5c4CCN3C[C@H]2C[C@@H](OC(=O)/C=C/c2cc(OC)c(OC)c(OC)c2)[C@@H]1OC
inactive: outcome [1] | outcome [2] inactive [at 17.4 µM] | outcome [20] inactive [at 17.4 µM] | Potency [5] | Potency [6] | Potency [7] | Potency [8] | Potency [9] | Potency [10] | Potency [11] | Potency [12] | Potency [13] | Potency [14]

COc1ccnc2c1CCCCC2S(=O)c1nc2ccccc2[nH]1 (centres undefined)
inactive: max response [1] -4.2% | outcome [2] | Potency [3] | Potency [17] | Potency [18] | Potency [19] | Potency [4] | Potency [5] | Potency [7] | Potency [8] | Potency [9] | Potency [10] | Potency [11] | Potency [12] | Potency [13] | Potency [14]

CCOC(=O)c1ccccc1O
inactive: max response [1] -7.47% | outcome [15] | Potency [3] | Potency [17] | Potency [18] | Potency [19] | Potency [4] | Potency [5] | Potency [6] | Potency [7] | Potency [8] | Potency [9] | Potency [10] | Potency [11] | Potency [12] | Potency [13] | Potency [14]
